Compounds with a hit are over-represented: about 6.9% of the library has one in this group of screens.
SW480 rerep – A quantitative high throughput screen for small molecules that induce DNA re-replication in SW480 colon adenocarcinoma cells | SW480 DNA re-replication, Hoechst DNA content imaging, 48 h | Potency, µM (titrated, usually from 46.1 µM), for the others: at the highest dose re-replication activation, usual class: activators | 340,000 compounds, 1.8% hits | AID 624297, 2012; note: potency is the fitted concentration of half-maximal effect; % of control where 0% means no effect; nearly all actives have a fitted effect of over 55% in size
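First, 250 cells per well were seeded. Next, compound or vehicle (23 nL) was pinned in, plates sat 48 hr at 37 C. Finally Hoechst was added for 40 min before fluorescence scanning.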
KB-3-1 cytotox – qHTS assay for MDR1-selective chemotherapeutics: Primary screen using the parental adenocarcinoma cell KB-3-1; AID 1347075, 2019; KB-3-1 viability, CellTiter-Glo ATP luminescence, 72 h; Potency, µM (doses to about 46.1 µM), most hits filed as cytotoxic; 400,000 compounds, 1.4% hits; note: potency is the fitted concentration of half-maximal effect; % is set by controls: 0 for no effect and ±100 for the full control effect; nearly all actives have a fitted effect of over 60% in size
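Here the drug-naive KB-3-1 line serves as comparator for MDR sub-line selectivity; cells received compound titrations, 72 h at 37 °C, then CellTiter-Glo readout.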
MCF10A rereplic – A quantitative high throughput screen for small molecules that induce DNA re-replication in MCF 10a normal breast cells. MCF 10A DNA re-replication, Hoechst nuclear intensity, 48 h. Potency, µM (titrated, usually from 46.1 µM), for the others: top-dose activity, positive = re-replication, most hits filed as activators. 350,000 compounds, 2.9% hits; note: potency is the fitted concentration of half-maximal effect; % of control where 0% means no effect; nearly all actives have a fitted effect of over 50% in size
Giardia kill – Small Molecules that selectively kill Giardia lamblia: qHTS. 340,000 compounds, 0.15% hits. activity change, % at 7.66 µM, hits read low. Giardia lamblia trophozoite viability; in the data active = activity change below about -80%; inconclusive = between about -30% and that limit;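 note: parasites exposed to compound for two days anaerobically before the ATP read; % is set by controls: 0 for no effect and ±100 for the full control effect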
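Luminescence from cellular ATP indicates surviving trophozoites (100 cells/well) following 48 hrs anaerobic compound treatment at 37 deg C; signal develops 15-30 min at room temperature.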
KB-V1 MDR tox – qHTS assay for MDR1-selective chemotherapeutics: Primary screen using the drug-selected MDR subline cells KB-V1; KB-V1 MDR cells viability, CellTiter-Glo, 72 h; Potency, µM (highest dose often 46.1 µM), most hits filed as cytotoxic; 400,000 compounds, 3.4% hits; AID 1347076, 2019; note: potency is the fitted concentration of half-maximal effect; % is set by controls: 0 for no effect and ±100 for the full control effect; nearly all actives have a fitted effect of over 60% in size
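In this primary screen, KB-V1 cells overexpressing P-gp are incubated with library compounds (lowest to highest concentration) for 72 h at 37 degrees C before a luminescent ATP viability read.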
ASM inhibitor – Inhibitors of Secretory Acid Sphingomyelinase (S-ASM): qHTS; Sphingomyelin phosphodiesterase (Homo sapiens), P17405; placental ASM, HMU-PC fluorogenic substrate, 60 min; Potency, µM (top dose mostly 57.5 µM), for the others: top-dose activity change, negative = inhibition, hits mostly inhibitors; 340,000 compounds, 0.006% hits; note: potency is the fitted concentration of half-maximal effect
Target sequence (P17405 47-631 limits assumed): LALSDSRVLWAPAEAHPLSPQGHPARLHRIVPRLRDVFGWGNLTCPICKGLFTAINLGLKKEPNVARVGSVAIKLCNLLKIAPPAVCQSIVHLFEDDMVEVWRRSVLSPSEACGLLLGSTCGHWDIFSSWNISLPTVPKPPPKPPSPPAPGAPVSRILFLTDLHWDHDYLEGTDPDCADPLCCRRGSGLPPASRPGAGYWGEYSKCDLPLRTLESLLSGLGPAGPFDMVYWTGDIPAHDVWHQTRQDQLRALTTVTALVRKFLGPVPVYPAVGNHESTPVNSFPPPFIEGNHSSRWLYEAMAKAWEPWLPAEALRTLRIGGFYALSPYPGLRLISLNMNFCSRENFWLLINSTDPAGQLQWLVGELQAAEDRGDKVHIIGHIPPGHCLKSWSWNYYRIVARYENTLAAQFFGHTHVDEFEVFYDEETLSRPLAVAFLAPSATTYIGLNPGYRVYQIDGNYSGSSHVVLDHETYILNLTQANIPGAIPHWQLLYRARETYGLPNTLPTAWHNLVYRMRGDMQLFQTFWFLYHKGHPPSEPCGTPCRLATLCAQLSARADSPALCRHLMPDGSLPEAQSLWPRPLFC
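Fluorescence read-out (Ex 386 nm, Em 447 nm) after stopping the reaction at pH 10. Enzyme: ASM from human placenta; substrate HMU-PC0, 9 uM final; 60 min, 37 °C. Compound preincubation 10 min, ambient temperature.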
The depositor's hits bear a star; i = inactive; ? = inconclusive; · = no result shown. Unless noted, calls come from the whole dose curve; as a rule, active = well fitted curve in the direction sought with a large enough effect; inconclusive = small, poorly fitted or top-dose-only effect, or another doubt; inactive = no such curve, though single readings can be large; an effect the other way counts as inactive or inconclusive.

SMILES	SW480 rerep	KB-3-1 cytotox	MCF10A rereplic	Giardia kill	KB-V1 MDR tox	ASM inhibitor
Cc1nc([N+](=O)[O-])cn1CC(O)c1ccc2c(c1)OCO2 (configuration not stated)	·	i	·	·	i	·
CCc1ccc(C(=O)NC(Cc2c[nH]c3ccccc23)C(=O)OCC(=O)c2ccc(Br)cc2)cc1 (configuration not stated)	·	i	·	·	i	·
CCOc1ccccc1NC(=S)N1CCC(NC(=O)C(C)(C)C)CC1	-1%	i	1%	2	i	2%
O=C(C[n+]1csc2ccccc21)c1ccccc1	·	i	·	·	i	·
COC(=O)c1cc2oc(C)cc2n1CC(=O)Nc1ccc(C(C)C)cc1	·	i	·	·	i	·
Cc1ccccc1OCCC(=O)Nc1ccccc1C(=O)N1CCCCC1	-9%	i	6%	-14	8.2µM*	3%
COc1ccc(CCNC(=O)c2cc(-c3ccccc3OC)on2)cc1OC	2%	i	4%	-11	?	-1%
O=C(Cn1cnc2ccccc21)N/N=C/c1cccc([N+](=O)[O-])c1	-8%	i	-2%	10	i	-2%
O=c1[nH]c(/C=C/c2ccccc2Cl)nc2ccccc12	18µM*	?	16%	-20	i	0%
COc1ccc(NC(=O)c2sc3nc(N4CCCC4)c4c(c3c2N)CC(C)(C)OC4)c(OC)c1	2.9µM*	i	?	-24	i	216%
CCOC(=O)C(C)Sc1nc2c(c(-c3cccs3)c1C#N)CCC2 (configuration not stated)	24%	i	16µM*	-6	i	65%
CC(C)(C)N=Cc1c(O)ccc2oc3c(c12)CCCC3	4%	i	14%	4	i	2%
Cc1ccc(-n2c(C)nc3c(cnn3-c3ccccc3Cl)c2=O)cc1C	3%	?	0%	12	21µM*	0%
COc1ccc(NC(=O)Nc2cccc3c2O[C@H](CN(C)S(=O)(=O)c2cn(C)cn2)[C@@H](C)CN([C@H](C)CO)C3=O)cc1	-1%	i	12%	9	i	-1%
NC(=O)C1CCN(c2ncc(-c3ccc4c(c3)OCO4)s2)CC1	·	i	·	·	i	·
CCOc1ccc(CNCCCSc2nnnn2C)cc1OC	·	i	·	·	i	·
Cc1c(C(=O)c2no[n+]([O-])c2C(=O)c2cnn(C)c2C)cnn1C	?	?	11µM*	20	i	-1%
O=C(c1ccc2c(c1)OCO2)c1cn(Cc2ccc(Cl)cc2)c2ccc(F)cc2c1=O	·	i	·	·	i	·
Cc1ccc(S(=O)(=O)Oc2ccccc2/C=N/O)cc1	0%	i	1%	-27	i	3%
CCCC[n+]1c(-c2ccc(Cl)cc2Cl)csc1Nc1ccccc1	1%	i	23µM*	-7	?	-3%
CCOc1cc(C)c(S(=O)(=O)NC2CCCCC2)cc1C	-1%	?	-2%	-4	?	-14%
O=C(N/N=C/c1ccccc1OC(F)F)c1cc(-c2ccncc2)nc2ccccc12	12µM*	18µM*	4.6µM*	-18	i	-9%
O=[N+]([O-])c1ccc2nc(CO)[nH]c2c1	·	i	·	·	i	·
